Measurements from PubChem BioAssay AID1259343 (VanderVen Lab, College of Veterinary Medicine, Cornell …, 2017).
The campaign covered roughly 6,200 compounds. About 2,900 (47%) were called active. So high a share suggests a set chosen from earlier hits. Some of the results follow. Unmarked numbers belong to inactive results. No stated cut-off is given here; in the data, active means inhibition above about 50%; inactive means the rest.

Test: Mycobacterium tuberculosis growth inhibition, primary screen (AID 1259343)
Details: inhibition: at 10 µM, active compounds read high; outcome: 10 uM

Compound	inhibition
C=CCSc1nnc(NC(=O)c2cc(Br)ccc2Cl)s1	9.41%
Cc1nn(CC(O)Cn2c(C)c(C)c3cccc(Cl)c32)c(C)c1Br (stereo not given)	25.1%
Cc1ccc(-c2cc(C(=O)O)n[nH]2)s1	99.8% (active)
O=C(O)COc1ccccc1-c1nc(-c2ccccc2)c(-c2ccccc2)[nH]1	13.8%
Cc1cc(NC(=O)c2ccc(-c3ccccc3)cc2)n(-c2nc(C)c(C)c(=O)[nH]2)n1	100% (active)
OC(c1cc(F)cc(Cl)c1)c1ncc(-c2ccc3ccccc3c2)[nH]1 (stereo not given)	73.4% (active)
CCCCCN(C)C(=O)c1cc(-c2ccc3ccccc3c2)on1	94% (active)
Cc1ncsc1C(=O)Nc1scc(C2CCCCC2)c1C(N)=O	24.3%
CC(C)C(=O)NC(=S)Nc1nc2ccc(Cl)cc2s1	13.7%
FC(F)(F)c1cccc(-c2nnn(Cc3ncc(-c4ccccc4)o3)n2)c1	58.2% (active)
O=C(CCl)N1CCN(Cc2ccc(Cl)s2)CC1	-19.9%
CCOC(=O)N1CCN(C(=O)CCc2ccc(-c3ccc(OC)cc3)n2-c2ccc(SC)cc2)CC1	13.6%
COc1cc(COc2ccc(NC(C)=O)cc2)c(OC)cc1Br	19.7%
Cc1cc(C)cc(Nc2ncc([N+](=O)[O-])cc2[N+](=O)[O-])c1	92.8% (active)
N#CC(C(=O)C1COc2ccccc2O1)c1nc2ccccc2s1 (stereo not given)	19%
CN(NC(=O)CC(=O)NN(C)C(=S)c1ccccc1)C(=S)c1ccccc1	102% (active)
CCN(CC)c1ncnc(N2CCC(c3ccccc3)CC2)c1N	56.1% (active)
COc1ccc(C(=O)Nc2cc(C)nn2-c2nc(C)c(C)c(=O)[nH]2)c(OC)c1	26.6%
Oc1cccc2c(NC(=S)NC3CC4CCC3C4)cccc12 (stereo not given)	23.4%
COc1ccc(CC2CCN(S(=O)(=O)c3ccc(C#N)cc3)CC2)cc1	52.4% (active)
S=c1[nH]nc(SCc2cccs2)s1	99.3% (active)
O=C(Nc1ncccc1OC(F)F)c1cncc(Br)c1	89.3% (active)

Compound	inhibition
Cc1cc(C)c(NC(=O)c2cc(C)nc3c2cnn3C(C)C)c(C)c1	59.8% (active)
CC(C)N1C(=O)C(=Cc2ccc(O)cc2)SC1=S	36.9%
CC(=O)C1=NN(c2ccccc2)C2C(=O)N(c3ccc(Br)cc3)C(=O)C12 (stereo not given)	14.1%
Fc1ccc(Cl)cc1Oc1ccc2c(C3CC3)noc2n1	61.4% (active)
O=C(Cc1cc(-c2cc3ccccc3o2)on1)NCc1ccc(F)cc1	22.7%
COc1ccc(C(N)=S)cc1	68.6% (active)
O=C1/C(=C/c2cc3ccccc3o2)Oc2cc(O)ccc21	3.03%
CCCc1cc(=O)[nH]c(-n2nc(C)cc2NC(=O)Cc2cccc3ccccc23)n1	100% (active)
COc1ccc(-c2nc3ccccc3c(=O)o2)cc1[N+](=O)[O-]	83.1% (active)
Nc1c(S(=O)(=O)c2ccccc2)c2nc3ccccc3nc2n1-c1cccc(S(N)(=O)=O)c1	19.5%
CC(NC(=O)c1cc(Cl)ccn1)c1cccc(OC(F)F)c1 (stereo not given)	70.3% (active)
CC(C)(C)c1noc(COc2ccc(O)cc2)n1	39.8%
FC(F)(F)c1nnc2sc(Cc3cccc4ccccc34)nn12	71.8% (active)
COc1ccc(CC(=O)Nc2cc(-c3cccs3)nn2-c2nc(C)cc(=O)[nH]2)cc1	99.4% (active)
CC(C)CC(NC(=O)c1ccc(Cl)cc1Cl)C(=O)Nc1ncn[nH]1 (stereo not given)	3.98%
Cc1ccc(NC(=O)NC2CCC(C)CC2)cc1-n1cnnn1 (stereo not given)	-21.7%
Cc1nn2c(NCCN3CCOCC3)cc(-c3ccccc3)nc2c1-c1ccccc1	48.5%
c1ccc(CCCc2nnnn2CC2CCOC2)cc1 (stereo not given)	65.2% (active)
Cc1nc(NC(=O)c2c(C)nn(CC(C)C)c2Cl)sc1C	12.5%
O=C1CCCC2=C1C(c1cccs1)n1ncnc1N2 (stereo not given)	-18.9%
Clc1ccc(-c2nc(-c3ccccn3)no2)cc1	79.7% (active)
OCC1(Cc2cccc(Cl)c2)CCCN(Cc2nc(-c3ccc(F)cc3)cs2)C1 (stereo not given)	inactive

Compound	inhibition
Cc1ccc(Cl)cc1N1CCN(C(=O)c2ccc(=O)[nH]c2)CC1	32.4%
C=CCNc1nc(NCCCN2CCCC2=O)c2sc(-c3ccccc3)cc2n1	24.9%
Clc1ccc(-c2noc(CN3CCN(c4ncnc5ccccc45)CC3)n2)cc1	71.1% (active)
Cc1cc(NC(=O)Cc2cc(-c3cc4ccccc4o3)on2)no1	-32.2%
O=C(NCCc1c[nH]c2ccccc12)c1cn(Cc2ccccc2Cl)nn1	21.3%
Cc1ccn(C(=O)Cc2csc(-c3ccccn3)n2)c(=NC2CCCCC2)c1	-7.81%
O=C(NCc1cc(Br)cs1)c1ccc(Cl)o1	37.9%
O=C(Nc1ncc(-c2ccccc2)s1)OCC(F)(F)F	0.3%
CN(Cc1ccc(F)cc1)Cc1nc(Cc2ccccc2Cl)no1	89.3% (active)
Cc1ncc(CN(C)C(=O)c2ccc(Cl)c(Cl)c2O)s1	45.2%
COc1ccc(OCCOc2ccc(C)cc2)cc1	inactive
Fc1cccc(CNCC2CC(c3ccc(Cl)c(Cl)c3)=NO2)c1 (stereo not given)	57.1% (active)
N#Cc1ccc(CON=Cc2ccccc2OC(F)F)cc1	52.2% (active)
CCOC(=O)C(C)Sc1ncnc2c1nnn2Cc1ccc(Cl)cc1 (stereo not given)	50.4% (active)
CC(C)NC(=O)c1ccc(OCc2cccs2)cc1	-17.8%
N[C@@H](CCCCNC(=O)c1cccnc1)C(=O)NNc1ccc(Cl)cc1	95.5% (active)
CCCC1C=CCN1C(=O)c1cc(COc2ccc3c(c2)OCO3)[nH]n1 (stereo not given)	31.8%
O=[N+]([O-])c1cnc(Nc2cccc(O)c2)c([N+](=O)[O-])c1	75.9% (active)
CCc1c(C)nc(-n2nc(C)cc2NC(=O)c2cccc(C)c2)[nH]c1=O	101% (active)
NC(Cc1ccc(F)cc1)c1csc(Nc2cc(Oc3ccccc3)ncn2)n1 (stereo not given)	54.2% (active)
CCCCNC(=S)NN=Cc1cccs1	103% (active)
